From PubChem BioAssay
USP2a inh: qHTS Assay for Inhibitors of Ubiquitin-specific Protease USP2a Using CHOP2 as the Reporter; Potency, µM (top dose mostly 38.3 µM), without a hit: at the top dose activity change, negative = inhibition, actives largely listed as inhibitors; USP2 core, Ub-CHOP2 coupled fluorogenic reporter, 485/531; 0.01% of 330,000 active; AID 463254, 2010;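 further: potency means the concentration at half of the fitted maximal effect; plate controls were DMSO wells for no effect and full inhibition by NEM control for full effect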
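Cell-free coupled assay: 10nM USP2 core preincubated 30min RT with compound in Tris-HCl pH 8.0/CaCl2/CHAPS buffer, then 25nM Ub-CHOP2 and 25nM reporter substrate; fluorescence (Ex 485/Em 531) read after 60min RT, normalized to NEM inhibition, concentration-response curves fitted.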
USP1-UAF1 inh: Inhibitors of USP1/UAF1: Primary Screen; Ubiquitin carboxyl-terminal hydrolase 1 (Homo sapiens), O94782; recombinant USP1/UAF1, Ub-Rhodamine cleavage fluorescence; Potency, µM (top dose mostly 57.1 µM), for inactives: top-dose activity change, negative = inhibition, usual class: inhibitors; 0.23% of 390,000 active; AID 743255, 2014; further: potency means the concentration at half of the fitted maximal effect; nearly all actives have a fitted effect of over 60% in size
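In this screen, compounds sit with the deubiquitinase complex (1nM) for 15 min at room temperature before Ub-Rho is added at 150nM final. Fluorescence rise is then followed for 6 reads every 60 seconds.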
VDR inh: Inhibitors of the vitamin D receptor (VDR): qHTS. Vitamin D3 receptor (Homo sapiens), P11473. 0.93% of 400,000 active. Potency, µM, for the others: max response, negative = inhibition, hits mostly inhibitors. VDR-SRC2-3 peptide fluorescence polarization, 2 h. AID 504847, 2011; further: potency means the concentration at half of the fitted maximal effect
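Signal is fluorescence polarization, reporting how far test compounds block the interaction of VDR with the SRC2-3 coregulator peptide after a 2 h room-temperature incubation.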
Coupling enz: qHTS Assay for Inhibitors of Fructose-1,6-bisphosphate Aldolase from Giardia Lamblia: Coupling assay counterscreen. AID 2472, 2010. coupling enzyme system counterscreen, AmpLite Red fluorescence. 0.67% of 290,000 active. activity change, negative = inhibition, % at 58.2 µM, hits read low; in the data active means activity change below about -30%
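Coupling enzymes only (glyceraldehyde-3-phosphate) + compound, at 57.5 uM final, 10 min RT; add substrate/coupling/AmpLite Red mix, 20 min RT; fluorescence ex 525/em 598 nm. Actives flag coupling-system interference.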
GALK inh: qHTS Assay for Inhibitors of Human Galactokinase (GALK) | P51570 | Purified GALK, Kinase-Glo residual ATP luminescence | Potency, µM (highest dose often 57.5 µM), inactives show at the top dose activity change, negative = inhibition, most hits filed as inhibitors | 0.007% of 270,000 active | AID 1868, 2009; further: potency means the concentration at half of the fitted maximal effect
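ATP-depletion format; final 35 uM ATP, 100 uM D-galactose, 5 nM enzyme; pH 8.0 HEPES/Mg2+ buffer; 60 min RT; luminescence read 10 min after detection reagent.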
PLK1 PBD block: qHTS for Inhibitors of PLK1-PDB (polo-like kinase 1 - polo-box domain): Primary Screen. Plk1 PBD binding of FITC phosphopeptide, fluorescence polarization. 2.8% of 360,000 active. Potency, µM, for inactives: max response, negative = inhibition, usual class: inhibitors. Serine/threonine-protein kinase PLK1 (Homo sapiens), P53350; further: potency means the concentration at half of the fitted maximal effect; series mostly up to about 57 µM; nearly all actives have a fitted effect of over 65% in size
Target sequence (P53350 whole entry, looked up, the tested form may be a part): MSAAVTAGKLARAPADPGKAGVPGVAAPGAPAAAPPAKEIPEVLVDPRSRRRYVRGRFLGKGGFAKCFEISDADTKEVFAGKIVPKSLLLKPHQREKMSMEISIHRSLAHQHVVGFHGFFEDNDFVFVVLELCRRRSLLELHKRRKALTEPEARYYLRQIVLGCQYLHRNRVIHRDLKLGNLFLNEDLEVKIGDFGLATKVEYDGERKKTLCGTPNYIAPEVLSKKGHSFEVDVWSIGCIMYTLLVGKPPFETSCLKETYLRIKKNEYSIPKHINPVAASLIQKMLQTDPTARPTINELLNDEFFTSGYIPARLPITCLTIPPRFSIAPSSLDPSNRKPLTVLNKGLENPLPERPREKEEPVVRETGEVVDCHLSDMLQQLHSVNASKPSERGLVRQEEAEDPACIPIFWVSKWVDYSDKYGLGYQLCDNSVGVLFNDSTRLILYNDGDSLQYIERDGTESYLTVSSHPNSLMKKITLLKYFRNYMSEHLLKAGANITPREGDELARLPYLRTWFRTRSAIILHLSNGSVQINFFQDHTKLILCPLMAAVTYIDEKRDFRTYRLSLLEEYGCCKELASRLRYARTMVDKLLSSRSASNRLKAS
* hit, by the source's call. Shown are actives, neighbours in structure and some others; about 3.2% of the full set was active somewhere. Unless noted, the call rests on the fitted dose curve; in most records, active means well fitted curve in the direction sought with a large enough effect; inconclusive means small, poorly fitted or top-dose-only effect, or another doubt; inactive means no such curve, though single readings can be large; an effect the other way counts as inactive or inconclusive. Unless noted, on the % scale 0 is the no-effect control and ±100 the full control effect.

Screening CN1CCN(C(=S)NC(=O)c2ccc(Cl)cc2)CC1 returned USP2a inh 10%, USP1-UAF1 inh -24%, VDR inh -8%, Coupling enz 0, GALK inh -1% and PLK1 PBD block 27µM*.
`COc1ccc(C(=O)NC(Cc2c[nH]c3ccccc23)C(=O)O)cc1` (stereo unspecified) gave USP2a inh 9%, USP1-UAF1 inh -6%, VDR inh 13%, Coupling enz 6 and PLK1 PBD block -6%.
For O=C(O)c1cccc(NC2=C(N3CCOCC3)C(=O)c3ccccc3C2=O)c1 the results were USP2a inh 3%, USP1-UAF1 inh 32µM*, VDR inh 71µM*, Coupling enz -29, GALK inh 0% and PLK1 PBD block -18%.
CCCc1cc(-c2n[nH]c(C)c2-c2ccc(C(=O)OCC)o2)c(O)cc1O was read as USP2a inh -8%, USP1-UAF1 inh -6%, VDR inh -5%, Coupling enz -34*, GALK inh 0% and PLK1 PBD block -1%.
`CC(=O)C(Cc1ccccc1)NC(=O)CN1CCc2ccccc2C1` (stereo unspecified) gave USP2a inh 2%, USP1-UAF1 inh 8%, VDR inh 9%, Coupling enz 3, GALK inh 0% and PLK1 PBD block -1%.
`c1ccc(CNc2nc(-c3cccs3)nc3ccccc23)cc1` gave USP2a inh -6%, USP1-UAF1 inh inconclusive, VDR inh 4%, Coupling enz 1, GALK inh 2% and PLK1 PBD block -1%.
CCOC(=O)CC(=O)CSc1nc(-c2cccnc2)cc(C)c1C#N was read as USP2a inh 0%, USP1-UAF1 inh -7%, VDR inh -1%, Coupling enz 0, GALK inh 3% and PLK1 PBD block 0%.
`COc1ccc(CCNC(=O)CSc2ccc(NC(C)=O)cc2)cc1OC` gave USP2a inh 2%, USP1-UAF1 inh inconclusive, VDR inh -4%, Coupling enz 2, GALK inh 2% and PLK1 PBD block 13µM*.
CC(c1ccccc1)N1C(=O)c2ccc(C(=O)Nc3ccc(Br)cc3C(=O)O)cc2C1=O (stereo unspecified) was read as USP2a inh 3%, USP1-UAF1 inh inconclusive, VDR inh inconclusive, GALK inh 0% and PLK1 PBD block 24µM*.
`CN(CCO)c1nc(NCc2ccccc2)c2cnn(C)c2n1` gave USP2a inh 0%, USP1-UAF1 inh -11%, VDR inh -8%, Coupling enz 1, GALK inh 7% and PLK1 PBD block 1%.
Cc1ccc(NC(=O)N2CCCN(C(=O)OC(C)(C)C)CC2)cc1Cl was read as USP2a inh 0%, USP1-UAF1 inh -21%, VDR inh 13%, Coupling enz 0, GALK inh 9% and PLK1 PBD block -7%.
`Cc1ccc[n+](-c2nc([O-])sc2C=O)c1` gave USP2a inh inconclusive, USP1-UAF1 inh 28µM*, VDR inh 6%, Coupling enz -13, GALK inh 5% and PLK1 PBD block 13µM*.
Screening Cc1ccc(NC(=S)Nc2cccc(S(=O)(=O)Nc3c(C)n(C)n(-c4ccccc4)c3=O)c2)cc1 returned USP2a inh 4%, USP1-UAF1 inh -14%, VDR inh -7%, Coupling enz 3, GALK inh -1% and PLK1 PBD block inconclusive.
N#Cc1c2ccc(OCC(N)=O)cc2n2ccccc12 was read as USP2a inh 1%, USP1-UAF1 inh inconclusive, VDR inh -25%, Coupling enz -37*, GALK inh 4% and PLK1 PBD block -8%.
`c1cncc(CNc2cc(-c3ccoc3)ncn2)c1` gave VDR inh 22µM* and Coupling enz -3.
`O=C(NCc1ccccc1)C(c1ccco1)N(C(=O)c1ccccn1)c1ccc(F)cc1` (stereo unspecified) gave USP2a inh 0%, USP1-UAF1 inh -12%, VDR inh -9%, Coupling enz 1, GALK inh 0% and PLK1 PBD block -7%.
`COc1ccc(NC(=O)c2sc3nc(C)c(C(=O)Nc4ccc(Cl)cc4)c(-c4ccc(Br)cc4)c3c2N)cc1` gave USP1-UAF1 inh -11% and VDR inh -17%.
`Cc1cc(C)c2c(=O)n(CC(=O)NCCCN3CCN(c4ccccc4F)CC3)sc2n1` gave USP2a inh 0%, USP1-UAF1 inh -22%, VDR inh 16µM*, Coupling enz 4, GALK inh -5% and PLK1 PBD block 2.1µM*.
For O=C(NCC1CCN(Cc2cccc(Cl)c2)CC1)C1CCCN(c2ncnc3c2nc2n3CCCCC2)C1 (stereo unspecified) the results were USP2a inh 1%, USP1-UAF1 inh inconclusive, VDR inh -5%, Coupling enz 0, GALK inh 6% and PLK1 PBD block -11%.
Screening C=CCN1C(=O)N/C(=C/c2ccc(C)o2)C1=O returned USP2a inh 8%, USP1-UAF1 inh -6%, VDR inh -27%, Coupling enz -39*, GALK inh 0% and PLK1 PBD block inconclusive.
For COc1ccccc1NC(=O)/C(C#N)=C/c1cc([N+](=O)[O-])ccc1N1CCCC1 the results were USP2a inh 1%, USP1-UAF1 inh inconclusive, VDR inh -15%, Coupling enz -6, GALK inh 0% and PLK1 PBD block 11µM*.
Screening O=c1c2cn[nH]c2nc(SCc2cc(=O)n3cc(Br)ccc3n2)n1-c1ccc(Br)cc1 returned USP2a inh -9%, USP1-UAF1 inh -1%, VDR inh -6%, Coupling enz 4, GALK inh -1% and PLK1 PBD block 21µM*.
For COCCN(CC(=O)Nc1ccc(F)cc1)S(=O)(=O)c1ccc(S(=O)(=O)N2CCCC2)cc1 the results were USP2a inh 0%, USP1-UAF1 inh -10%, VDR inh 11%, Coupling enz 2, GALK inh 0% and PLK1 PBD block -1%.
O=C(NNC(=S)NC(=O)c1ccccc1)c1ccc([N+](=O)[O-])cc1 was read as USP2a inh 0%, USP1-UAF1 inh -1%, VDR inh -10%, Coupling enz 0, GALK inh -8% and PLK1 PBD block 27µM*.
`CCC(=O)OCOc1ccc(/C=C2/CCC(CN(C)C)C2=O)cc1` (stereo unspecified) gave USP1-UAF1 inh -14%, VDR inh 10µM* and PLK1 PBD block 4.7µM*.
For O=C1CC(N(O)C2CC(=O)N(Cc3ccccc3)C2=O)C(=O)N1Cc1ccccc1 (stereo unspecified) the results were USP2a inh 0%, USP1-UAF1 inh 1%, VDR inh inconclusive, Coupling enz -1, GALK inh 4% and PLK1 PBD block 24µM*.
For CN1CCN(C2=C(Cl)C(=O)c3ccccc3C2=O)CC1 the results were USP1-UAF1 inh 3.5µM*, VDR inh 50µM* and PLK1 PBD block 9.5µM*.
